Consider 40 compounds from PubChem BioAssay (NCATS).

Each structure is given as a SMILES string. “And” between values parts separate entries of the source, which are not always exact repeats. Equal entries are not always repeated. Records with an inconclusive call do not appear. Where a call stands in place of a potency, no number is given. The source made the active and inactive calls. Calls follow the shape of the dose curve; as a rule, active = well fitted cell-killing curve with a large enough effect; inconclusive = small, poorly fitted or top-dose-only effect, or effect the other way; inactive = no such curve, though single readings can be large or run the other way.
Potency is read from the fitted curve at half-maximal effect.

This test can be described thus: Viability qHTS for spleen associated tyrosine kinase inhibitor (SYKi) naive MV4-11 cells (AID 1963823). Also: nearly all actives have a fitted effect of over 40% in size. Particulars: MV4-11 AML viability, CellTiter-Glo luminescence, 72 h; series mostly up to 45 µM. An excerpt:
Department of Medicine, Hematology/Oncology
University Hospital Frankfurt, Germany.
Trials have shown promising clinical activity of the selective SYK inhibitor entospletinib in patients with high expressing HOXA9/MEIS1 acute leukemias. As the development of resistance mechanisms is a common problem in the use of targeted drugs, we performed a chemical library screen to identify drug sensitivities in SYK inhibitor resistant AML cells. […] Glucocorticoids are potent immunosuppressants which work in part by inhibiting the transcription of cytokine genes.
Described herein is a viability screen to look for activity in the SYK inhibitor naive cell line against four NCATS compound libraries (MIPE 5.0, NPC, NPACT, and Kinase) totaling 11372 compounds. Active hits were reacquired for confirmation and further secondary assay testing.
SEQUENCE No. (e.g., 1, 2, 3, etc.); […] (e.g., Cells, Incubation, Reagent, etc.); VALUE; DESCRIPTION.
1; Media; 2uL; white, solid-bottom Corning assay plate.
2; Compounds; 23nL; Echo acoustic dispenser.
3; Cell; 5uL; 500 cells per well.
4: Incubation; 72hr; 37 C, 5% CO2, 95% humidity.
5; Reagent; 3uL; CellTiter-Glo reagent (Promega).
6; Incubation; 10min; room temperature.
7; Detection; Luminescence; ViewLux plate reader (PerkinElmer).
NOTES (numbers refer to Sequence numbers above
1. Quantitative high-throughput screening (qHTS) of small molecule compounds was conducted on naive SYKi MV4-11 cell line.
2. Twenty-three nanoliter of small molecule compounds were added to each assay plates using the Echo acoustic dispenser (Beckman Coulter).
3. Cells were seeded into the assay plates at a final density of 500 cells in 5uL of media per well using the Multi-drop Combi dispenser.
4. Plates were covered with stainless steel gasketed lids and incubated for 72 hours at standard cell culture conditions.
5. Viability was assessed by adding 3uL of CellTiter-Glo detection reagent (Promega).
6. Plates were covered with gasket lids and incubated for 10 minutes at room temperature.
7. Luminescence was measured on a ViewLux plate reader (PerkinElmer).
A general note: qHTS replaces the single test concentration by a dilution series.
`C[C@@H]1CC[C@@]2(OC1)O[C@H]1C[C@H]3[C@@H]4CC=C5C[C@@H](O)CC[C@]5(C)[C@H]4CC[C@]3(C)[C@H]1[C@@H]2C`: the Potency entry is “inactive”.
Under `COc1cc(C)nc(-n2nc(C)cc2OC)n1` stands “inactive”; under `C=C[C@H]1[C@H](O[C@@H]2O[C@H](CO)[C@@H](O)[C@H](O)[C@H]2O)OC=C(C(=O)OC)[C@H]1CC=O`, “inactive”; under `Nc1ncnc2c1nc(Cl)n2[C@@H]1O[C@H](CO)[C@@H](O)[C@@H]1O`, 2.35 µM (active).
Under `O=C1NC(=O)C(c2c[nH]c3ccccc23)=C1c1c[nH]c2ccccc12` stands 1.86 µM (active); under `NS(=O)(=O)c1ccc(N=Nc2c(O)[nH]c3ccc(Br)cc23)cc1`, 0.13 µM (active); under `CC1C(=O)OCC2=CC[N+]3([O-])CCC(OC(=O)C(C)(O)C1(C)O)C23` (stereo not given), “inactive”.
Under `NS(=O)(=O)c1cc(Cl)c(Cl)c(S(N)(=O)=O)c1` stands “inactive”; under `O=C(Nc1ccccc1-c1cn2c(CN3CCNCC3)csc2n1)c1cnc2ccccc2n1`, 9.2 µM (active); under `CC(=O)c1c(O)cc(O[C@@H]2O[C@H](CO)[C@@H](O)[C@H](O)[C@H]2O)cc1O`, “inactive”.
`N[C@@H](CCC(=O)N[C@@H](CS)C(=O)NCC(=O)O)C(=O)O`: the Potency result is “inactive”.
In the case of `O=C(Nc1nc2cccc(-c3ccc(CN4CCS(=O)(=O)CC4)cc3)n2n1)C1CC1`, the Potency was 2.59 µM (active) and 5.25 µM (active).
The value for `CC(C)(C#N)c1cc(Cn2cncn2)cc(C(C)(C)C#N)c1` was “inactive”; that for `CC1CC(=O)C2C(O)(C1)CC(O)C13OC1c1c(O)cccc1C(=O)C23O` (stereo not given) was 14.3 µM (active).
Under `C1N2CN3CN1CN(C2)C3` stands “inactive”.
As for `CCOC(=O)CCNc1cc(N2CCc3ccccc3CC2)nc(-c2ccccn2)n1`, the Potency was 4.68 µM (active).
For the compound `C[C@@H]1C(=O)O[C@H]2CC34[C@H]5C[C@@H](C(C)(C)C)C36[C@@H](OC(=O)[C@@H]6O)O[C@@]4(C(=O)O5)[C@]21O` (stereo not given in full), the Potency result was “inactive”.
Turning to `CCC(C)(CN(C)C)OC(=O)c1ccccc1` (stereo not given), the Potency entry is “inactive”.
The value for `Nc1ncnc2c1c(I)cn2[C@@H]1C[C@H](N)[C@@H](O)[C@H]1O` was 2.91 µM (active); that for `O=C(CN1C(=O)C2(CCCC2)NC[C@H]1c1cc(F)cc(F)c1)Nc1ccc2c(c1)C[C@@]1(C2)C(=O)Nc2ncccc21` was “inactive”.
The value for `Cc1ccc2nc(NC(=O)CSc3nc4c(c(=O)n3-c3ccccc3)SCC4)sc2c1` was “inactive”; that for `CCN(CC)CCNc1ccc2ncn3c4ccc(O)cc4c(=O)c1c23` was 0.164 µM (active).
The value for `COc1cc(F)c(F)c(Nc2ccc(I)cc2F)c1NS(=O)(=O)C1(C[C@H](O)CO)CC1` was 0.332 µM (active); that for `C=C1C(=O)O[C@@H]2C[C@@H](C)[C@]34C[C@]5(C(=O)O[C@H]6CC(C)=C([C@H](C)CCCO)[C@H](OC(=O)C(C)CC)[C@H]65)[C@@H](C(C)=C3C[C@@H]12)[C@H]4OC(C)=O` (stereo not given in full) was 3.06 µM (active).
In the case of `CC(=O)O[C@H](C[C@@H](C)[C@H]1C(=O)[C@H](O)[C@@]2(C)[C@@H]3CCC4C(C)(C)[C@@H](O[C@@H]5OC[C@H](O)[C@H](O)[C@H]5O)CC[C@@]45C[C@@]35CC[C@]12C)[C@@H]1OC1(C)C` (stereo not given in full), the Potency result was “inactive”.
Under `CC1(C)CCCC2(C)C=C(C(=O)O)C(O)CC12` (stereo not given) stands “inactive”; under `CC[C@]1(O)C[C@H]2CN(CCc3c([nH]c4ccccc34)[C@@](C(=O)OC)(c3cc4c(cc3OC)N(C=O)[C@H]3[C@@](O)(C(=O)OC)[C@H](OC(C)=O)[C@]5(CC)C=CCN6CC[C@]43[C@@H]65)C2)C1`, 0.0118 µM (active); under `CC(C)[C@H](O)C(=O)N[C@@H](C)C(=O)N[C@@H]1C(=O)N(C)CCc2ccccc21`, “inactive”.
The value for `O=C(NCCO)c1cc(C(=O)NCCO)cc(C(=O)NCCO)c1` was “inactive”; that for `CC1=CC(=O)C(=C(C)C)CC2C1CCC2(C)O` (stereo not given) was “inactive”; that for `O=C1C[C@]23C=CCN4CCC5c6cc7c(cc6N1[C@@]5(CC2)C43)OCO7` (stereo not given in full) was 10.1 µM (active).
For `O=C(CCN1CCN(C(=O)OCc2cc(Cl)cc(Cl)c2)CC1)c1ccc2[nH]c(=O)oc2c1`, the Potency was 20.6 µM (active) and 8.33 µM (active).
Under `NCC(=O)Nc1ccc(-n2nc(C(F)(F)F)cc2-c2ccc3c(ccc4ccccc43)c2)cc1` stands 5.8 µM (active) and 5.9 µM (active); under `O=C(CCOCCOCCOCCOCCC(=O)Nc1c(I)cc(I)c(C(=O)O)c1I)Nc1c(I)cc(I)c(C(=O)O)c1I`, “inactive”; under `C=CC(=O)N1CCC[C@@H](n2nc(-c3cccc(C(=O)Nc4ccc(C(C)C)c(C)c4)c3)c3c(N)ncnc32)C1`, 1.46 µM (active).
Take `Cc1cc(=O)oc2cc(O)ccc12`: the Potency result was “inactive”.
Turning to `COc1cc2nccc(Oc3ccc(NC(=O)NC4CC4)c(Cl)c3)c2cc1C(N)=O`, the Potency was 0.461 µM (active).
On to `CC(C)[C@@H](CS(=O)(=O)C(C)C)N1C(=O)[C@@](C)(CC(=O)O)C[C@H](c2cccc(Cl)c2)[C@H]1c1ccc(Cl)cc1`, for which the Potency was 18.6 µM (active).
The value for `CN(C)CC(=O)N1CCC(c2ccc(NC(=O)c3ncc(C#N)[nH]3)c(C3=CCCCC3)c2)CC1` was 73.1 nM (active) and 74.2 nM (active).
Consider `CCCCOc1ccc(C(=O)CCN2CCCCC2)cc1`, for which the Potency was 21.1 µM (active).
